Publication PMC7819943, “Rice protein-binding microarrays: a tool to detect cis-acting elements near promoter regions in rice”
Whole data set: some 68,000 sequences, median “fluorescence intensity (a.u.)” near 9,100, cut for the highest 2% near 16,000. This is one part of a sample in which the highest values are shown more often than they occur.

Biological target: OsWRKY34 (Oryza sativa, UniProt Q0JBA9 1-250)
Assay: protein-binding microarray (RPBM); PBS, 2% BSA, 51.3 ng/ul salmon testes DNA, 50 uM zinc acetate, 200 nM TF, 25 C, 1 h; high values mean tight binding
Settings: protein: recombinant; tags: N-terminal polyhistidine and DsRed monomer fusion (pET32a); label: CyDye5-dUTP incorporated in the synthesized complementary strand; 3' TTTTT single-stranded linker to array surface; dsDNA, one strand shown
Outline: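 Polyhistidine-tagged DsRed fusions of transcription factors, joined at the N-terminus, were expressed in E. coli BL21-CodonPlus and isolated on Ni–NTA. They were incubated at 200 nM for 1 h at 25 °C on a custom Agilent array, double-stranded and BSA-blocked, in PBS with 2% BSA, salmon testes DNA and 50 µM zinc acetate. The binding signal is per-feature fluorescence intensity (arbitrary units) read on an Axon 4000B scanner after washing.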

Chain of OsWRKY34 (Q0JBA9 entry or part of it): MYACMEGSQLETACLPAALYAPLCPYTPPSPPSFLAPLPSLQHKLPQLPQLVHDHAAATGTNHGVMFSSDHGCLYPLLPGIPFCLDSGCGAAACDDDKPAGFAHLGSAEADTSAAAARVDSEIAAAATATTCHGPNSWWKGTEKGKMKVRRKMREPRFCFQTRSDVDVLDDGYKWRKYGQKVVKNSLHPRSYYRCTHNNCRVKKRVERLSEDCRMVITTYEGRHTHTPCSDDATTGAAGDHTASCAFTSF

In order of rising binding signal:
1. GGAGGAGGAGGAGGGAGAGGGTGGTGTAGTGGGAGCGGCCCGGAGTCACCTAGTGCAG  8170 fluorescence intensity (a.u.)
2. TCCTCTCTGTCTCCGCCGATCTGCTCTGCCGCGACGCGCCCGGAGTCACCTAGTGCAG  8180 fluorescence intensity (a.u.)
3. CATTATCGTCGTCGTCGTCGTCGTAGTCATGTCGTGGGGCCGGAGTCACCTAGTGCAG  8180 fluorescence intensity (a.u.)
4. TGATTGCCTTCTCGATTTTGTTTGTCATTGCGTCTTTGCACGGAGTCACCTAGTGCAG  8190 fluorescence intensity (a.u.)
5. ATTTCACATGGCAAGATCCACGATGACTGAATTATCACACCGGAGTCACCTAGTGCAG  8200 fluorescence intensity (a.u.)
6. AAAATCTCCTACTAGCTCACTTCACAATGGATCAAACAAACGGAGTCACCTAGTGCAG  8230 fluorescence intensity (a.u.)
7. GAGGGCGGAGGAGGTGGTGAGGGAGGAGGTGCGGAGGCTGCGGAGTCACCTAGTGCAG  8320 fluorescence intensity (a.u.)
8. GAAGAGGAGGAGGAGGAGGAGGAGGAGGAGGGGATCAATGCGGAGTCACCTAGTGCAG  8350 fluorescence intensity (a.u.)
9. TTTACATATCTATCTTTTTTTTTTGTTTTTTCTCGCTTTTCGGAGTCACCTAGTGCAG  8460 fluorescence intensity (a.u.)
10. CTTTTTATCTCAAATTTGAAAACTTTCAACTTGGATTTGACGGAGTCACCTAGTGCAG  8520 fluorescence intensity (a.u.)
11. TCCTTGTATGAATCCATTGCCTTGCTTCTGCTTGCCCATTCGGAGTCACCTAGTGCAG  8530 fluorescence intensity (a.u.)
12. TGTTCTTGAGTTGCTTATATATGGCCTTCTAGCTCAGCTCCGGAGTCACCTAGTGCAG  8540 fluorescence intensity (a.u.)
13. CCGCCACATGCTGCTGCCGCCCCAGCCGTCGGCTGCTTCTCGGAGTCACCTAGTGCAG  8560 fluorescence intensity (a.u.)
14. CGCGCTCTGCATGTCGGTCCGTCAACTTGATCGCGATTCTCGGAGTCACCTAGTGCAG  8590 fluorescence intensity (a.u.)
15. CTTATTTCTTTTCCAGTTAGGCATATATTATCTGTTTTCTCGGAGTCACCTAGTGCAG  8700 fluorescence intensity (a.u.)
16. TGCACCGCGCGCAGGGTAGGGTGGGCGTCCTTGCCATTGTCGGAGTCACCTAGTGCAG  8740 fluorescence intensity (a.u.)
17. CTTCTCCTGCTTGTTTCCTTGTCTTGTGGTGCATCACATCCGGAGTCACCTAGTGCAG  8810 fluorescence intensity (a.u.)
18. TCGAACTATGTTTCTGGAGTTGTTTGTGTTAAAGTCCCAACGGAGTCACCTAGTGCAG  8860 fluorescence intensity (a.u.)
19. GGAAAAAGAACAATCTGCGACCAACCTCTTTTTTCTATCCCGGAGTCACCTAGTGCAG  8980 fluorescence intensity (a.u.)
20. ATGTCGGCGGCGGGCGGCGGCGGCGGCGTGGGGAAGGTGGCGGAGTCACCTAGTGCAG  9040 fluorescence intensity (a.u.)
21. AACAAAAGCACCCCTGTCCGATCCTATATTTGTTGCAGTTCGGAGTCACCTAGTGCAG  9240 fluorescence intensity (a.u.)
22. GTGGGGATGGAGGCGTCGTCGGGGTCGTCGTAGAGGTGGGCGGAGTCACCTAGTGCAG  9240 fluorescence intensity (a.u.)
23. GGGCCCCAGTCAGGGTGCGGGGCCACGGAGGGGTCGGGGACGGAGTCACCTAGTGCAG  9260 fluorescence intensity (a.u.)
24. ACTATGGGCTTTTGCATCAACAATTGCGAATTTTTTGTATCGGAGTCACCTAGTGCAG  9280 fluorescence intensity (a.u.)
25. GCAGACAACTCCGTCGCTGTTACTTCCTCTATGCCAAAACCGGAGTCACCTAGTGCAG  9350 fluorescence intensity (a.u.)
26. TGCAATTCGTACTTTTTCCTACAATTAAACAGCTACATGTCGGAGTCACCTAGTGCAG  9500 fluorescence intensity (a.u.)
27. AGCGCGCGCAGCTTTGCAGGCGTGGTCGGGGTCGTTGTGCCGGAGTCACCTAGTGCAG  9700 fluorescence intensity (a.u.)
28. CTGCGGGAGGACGGGTCCGGGGCGGGGTCCGGGTCGGTGCCGGAGTCACCTAGTGCAG  9780 fluorescence intensity (a.u.)
29. ATATATATATATATATATATATATATATATAATCTCTCCTCGGAGTCACCTAGTGCAG  9910 fluorescence intensity (a.u.)
30. ATTTTTGTCTTGAGTTAACACCGTCACGTTGCCTTCACGGCGGAGTCACCTAGTGCAG  9960 fluorescence intensity (a.u.)
31. GAGGTGGCTTTGGCGGCGGAGTGGGAGGCGGTGGTGGTGGCGGAGTCACCTAGTGCAG  10000 fluorescence intensity (a.u.)
32. GCTTGCTTGCTTGTTGCTTCCATTCCATTCCATTCCACACCGGAGTCACCTAGTGCAG  10400 fluorescence intensity (a.u.)
33. GTATTCCTACTTGAACTCTTCTTTTACTTTATTTTTCTAACGGAGTCACCTAGTGCAG  10600 fluorescence intensity (a.u.)
34. GGCGGCGGCGGCGGCGGTGGTGGTGAGGAGGAGGAGGAGGCGGAGTCACCTAGTGCAG  10700 fluorescence intensity (a.u.)
35. CTCGACCACACATATATGTTCGATACATTCCATATCTTCCCGGAGTCACCTAGTGCAG  10700 fluorescence intensity (a.u.)
36. GCCTCTGCCCATCGCATCGATCCCCGCCGTCCCTCCACCCCGGAGTCACCTAGTGCAG  11000 fluorescence intensity (a.u.)
37. CATTTTTTTAGCTTGTTCTTCCTTGTGTCACAAACATTTCCGGAGTCACCTAGTGCAG  11300 fluorescence intensity (a.u.)
38. TTTGCGGGTGGAGTTTTTTAAGTTTTTGGATTTCCTGTTTCGGAGTCACCTAGTGCAG  11700 fluorescence intensity (a.u.)
39. AACCTTTCTATAGATTTTTTTTTTTTACAAAAACACATCACGGAGTCACCTAGTGCAG  11700 fluorescence intensity (a.u.)
40. CACTGCCACTCGCCACCCAGCTCCGTCCTATGCCTCCGCGCGGAGTCACCTAGTGCAG  12400 fluorescence intensity (a.u.)
41. GGAGGATGCGGGTGGTGGTGGAGGAGGAGGAGGCCGAGGTCGGAGTCACCTAGTGCAG  12400 fluorescence intensity (a.u.)
42. GTAGTAGGGGAGGAGTGTATCTAGTAGTATAGGGAGGGAGCGGAGTCACCTAGTGCAG  13000 fluorescence intensity (a.u.)
43. CCGTCGTCGTCTTCGTCTTCCTCAGTTTATCTCCATTTCTCGGAGTCACCTAGTGCAG  13800 fluorescence intensity (a.u.)
44. GAGGAGGGGAGAAACGGGAGGTTGGTGGTGGTGGTGGAGGCGGAGTCACCTAGTGCAG  15200 fluorescence intensity (a.u.)
45. GGGTGGTCCTGCTTCTACCTTGTATACAAAACATTTCTTCCGGAGTCACCTAGTGCAG  17000 fluorescence intensity (a.u.)
46. TGACCACCATTGCTGCTTCTGCTTCTTCTTGTATGTATACCGGAGTCACCTAGTGCAG  17200 fluorescence intensity (a.u.)
47. GCGGTGGTGGTGGGCTTAGTGGAGGCGGAGGCGGCTGAGGCGGAGTCACCTAGTGCAG  17400 fluorescence intensity (a.u.)
48. GTCGGGGAGGTCGGGGTCAGGGAGGTCGGGGCCGGTGATGCGGAGTCACCTAGTGCAG  18900 fluorescence intensity (a.u.)
49. GGGTGGGGAGGTGGTGGTCGTCGGGCAGGTGGGGAGGATGCGGAGTCACCTAGTGCAG  23900 fluorescence intensity (a.u.)
50. GGTGGTGGTGGTGGTGGTGGTGGTGTAGGAGGAGGAGGAGCGGAGTCACCTAGTGCAG  27600 fluorescence intensity (a.u.)
51. GGAGGCCTAGGTGGTGGTGGTGGTCTTGGTGGAGGAGGGGCGGAGTCACCTAGTGCAG  28600 fluorescence intensity (a.u.)
52. AACTTGCGAAAATTTGACTATCAATTAGCTGGGCGATTGACGGAGTCACCTAGTGCAG  32700 fluorescence intensity (a.u.)
53. CATGTCGTCGTCGTGGTGGTGGTGGTGGTGGTGGGGCGGGCGGAGTCACCTAGTGCAG  43400 fluorescence intensity (a.u.)
54. ATAATATATAATCAAACAAAAAAATGGACTATAATCTCTCCGGAGTCACCTAGTGCAG  64400 fluorescence intensity (a.u.)
